Test results: PubChem BioAssay (EPA / NIEHS)
Active and inactive are the calls of the source. The calls were made as follows: active = hit-call score of the fitted dose curve at least 0.9, where 1 is the maximum; inactive = score below 0.9.

Legend:
[1] = target: Transcription factor E2F1 (Homo sapiens) (UniProt Q01094); experiment: ATG_E2F_CIS: Attagene CIS-FACTORIAL HepG2 Assay for human E2F Transcription Factor 1 (AID 2282935); conditions: HepG2 Attagene cis-reporter, E2F reporter RNA transcripts; actives raise or lower the signal
Transcription factor E2F1 (Homo sapiens), sequence (Q01094 whole entry, looked up): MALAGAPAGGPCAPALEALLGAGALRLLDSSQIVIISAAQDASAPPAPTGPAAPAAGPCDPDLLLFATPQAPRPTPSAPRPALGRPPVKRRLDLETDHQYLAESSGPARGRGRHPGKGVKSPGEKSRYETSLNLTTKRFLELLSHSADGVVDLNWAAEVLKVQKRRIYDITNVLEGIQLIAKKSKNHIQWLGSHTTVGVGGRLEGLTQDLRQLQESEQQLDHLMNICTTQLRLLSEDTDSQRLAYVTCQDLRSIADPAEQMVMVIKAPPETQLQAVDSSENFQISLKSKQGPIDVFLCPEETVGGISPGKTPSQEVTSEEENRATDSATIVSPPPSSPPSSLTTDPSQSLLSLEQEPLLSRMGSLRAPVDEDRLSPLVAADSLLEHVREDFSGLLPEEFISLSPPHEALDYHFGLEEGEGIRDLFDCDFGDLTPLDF
Outline: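 Transient MRTU transfection of HepG2; 24 h compound exposure; RNA → oligo(dT) RT → PCR → FAM label → HpaI cut → CE fluorescence. Gain/loss of signal fit against DMSO.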

[2] = ATG_E_Box_CIS: Attagene CIS-FACTORIAL HepG2 Assay for human Enhancer Box (E-box) (AID 2282936); conditions: HepG2 E-box cis-reporter transcription, actives raise or lower the signal
Outline: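 Transiently transfected HepG2, endogenous TF-driven reporters, 24 h dosing. Readout: RT-PCR plus capillary electrophoresis of fluorescent reporter fragments. Gain or loss of signal fitted bidirectionally against DMSO baseline.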

[3] = ATG_M_61_CIS: Attagene CIS-FACTORIAL HepG2 Assay for M61 Transcription Factor (Internal Marker) (AID 2282937); conditions: HepG2 Attagene CIS-FACTORIAL M61 internal marker reporter; actives raise or lower the signal
Outline: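 Fluorescence from labelled cDNA fragments, separated by capillary electrophoresis, quantifies reporter induction. HepG2 cells bearing transiently transfected cis-promoter MRTUs were incubated with test chemical for 24 h; DMSO defined baseline for gain/loss fitting.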

[4] = ATG_EGR_CIS: Attagene CIS-FACTORIAL HepG2 Assay for human Early Growth Response 1 (EGR1) (AID 2282938); conditions: HepG2 Attagene CIS-FACTORIAL EGR reporter mRNA; actives raise or lower the signal
Outline: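 Cell-based multiplex transcription assay: HepG2 carrying transfected cis-element reporter units, 24 h chemical treatment. Fluorescence from capillary electrophoresis of RT-PCR products gives mRNA levels; fitting is bidirectional relative to DMSO.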

[5] = ATG_M_19_CIS: Attagene CIS-FACTORIAL HepG2 Assay for M19 Transcription Factor (Internal Marker) (AID 2282939); conditions: HepG2 Attagene CIS-FACTORIAL M19 internal marker reporter; actives raise or lower the signal
Outline: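 Background-control endpoint from a multiplexed HepG2 reporter panel. Cells carrying cis-regulated reporter constructs are treated 24 h, then reporter transcripts are amplified, fluorescently labelled and sized by capillary electrophoresis. DMSO defines baseline.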

[6] = ATG_ERE_CIS: Attagene CIS-FACTORIAL HepG2 Assay for Estrogen Response Element (ERE) (AID 2282940); conditions: HepG2 ERE cis-reporter, Attagene RNA transcript; actives raise or lower the signal
Outline: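 Cells used were human hepatoma HepG2, transfected with multiple reporter transcription units under cis-regulatory promoters. Reporter mRNA, read 24 h post-dosing via fluorescent RT-PCR products on capillary electrophoresis, was fitted bidirectionally relative to DMSO.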

[7] = ATG_Ets_CIS: Attagene CIS-FACTORIAL HepG2 Assay for human Erythroblast Transformation Specific (ETS) (AID 2282941); conditions: HepG2 ETS cis-reporter transcription, actives raise or lower the signal
Outline: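 Bidirectional fit versus DMSO of reporter mRNA signal, detected by RT-PCR and capillary electrophoresis in HepG2 cells transiently transfected with cis-element reporters and dosed 24 h.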

[8] = ATG_FoxO_CIS: Attagene CIS-FACTORIAL HepG2 Assay for human Forkhead box O (FoxO) (AID 2282943); conditions: HepG2 Attagene cis-reporter, FoxO element, mRNA; actives raise or lower the signal
Outline: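 Transfected HepG2 reporter cells exposed to test chemical for 24 h; reporter RNA measured by reverse transcription, PCR and fluorescent capillary electrophoresis; curves fitted for increases and decreases against DMSO.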

[9] = ATG_GATA_CIS: Attagene CIS-FACTORIAL HepG2 Assay for human GATA Binding Protein (AID 2282944); conditions: HepG2 GATA cis-element reporter, Attagene multiplex mRNA; actives raise or lower the signal
Outline: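 Endogenous transcription factor activity was captured through cis-promoter-driven reporters in transfected HepG2 cells. After 24 h exposure, reporter transcripts were quantified by RT-PCR with fluorescent capillary electrophoresis, and responses fitted both directions against DMSO.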

[10] = target: Hepatocyte nuclear factor 3-beta (Homo sapiens) (UniProt Q9Y261); experiment: ATG_FoxA2_CIS: Attagene CIS-FACTORIAL HepG2 Assay for human Forkhead box A2 (FOXA2) (AID 2282942); conditions: HepG2 cis-reporter transcription factor activity, 24 h; actives raise or lower the signal
Hepatocyte nuclear factor 3-beta (Homo sapiens), sequence (Q9Y261 whole entry, looked up): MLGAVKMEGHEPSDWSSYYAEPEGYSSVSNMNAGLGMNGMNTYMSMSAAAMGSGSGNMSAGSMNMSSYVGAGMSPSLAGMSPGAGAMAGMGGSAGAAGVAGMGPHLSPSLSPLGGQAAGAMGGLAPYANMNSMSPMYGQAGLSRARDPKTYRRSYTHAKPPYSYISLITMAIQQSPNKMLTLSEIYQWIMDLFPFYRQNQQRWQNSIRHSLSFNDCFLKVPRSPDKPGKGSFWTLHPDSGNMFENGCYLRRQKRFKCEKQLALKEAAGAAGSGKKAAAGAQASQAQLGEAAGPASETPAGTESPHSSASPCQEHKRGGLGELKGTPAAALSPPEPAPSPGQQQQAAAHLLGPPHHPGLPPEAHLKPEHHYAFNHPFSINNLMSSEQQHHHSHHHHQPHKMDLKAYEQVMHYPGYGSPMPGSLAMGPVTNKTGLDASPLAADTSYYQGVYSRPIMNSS
Outline: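 In transiently transfected human HepG2 cells, promoter-driven reporter mRNA levels after 24 h chemical exposure are determined via RT-PCR with capillary electrophoresis. DMSO serves as baseline for bidirectional fitting.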

Measured: AC50

COc1ccccc1NC(=O)CC(C)=O
not listed: [10]
inactive: all other assays above

NNC(=O)OCc1ccccc1
not listed: [10]
inactive: all other assays above

Cc1cccc(O)c1
inactive: all assays above

CCCO[Si](OCCC)(OCCC)OCCC
active: [1] 100 µM
not listed: [10]
inactive: all other assays above

CCOC(=O)CC1(C)OCC(C)O1 (stereo not drawn)
not listed: [10]
inactive: all other assays above

O=C(O)C1=NN(c2ccc(S(=O)(=O)O)cc2)C(=O)C1
inactive: all assays above

c1coc(CNc2ncnc3nc[nH]c23)c1
inactive: all assays above

Nc1cc([N+](=O)[O-])ccc1C(=O)O
inactive: all assays above

CCn1cc(C(=O)O)c(=O)c2ccc(C)nc21
not listed: [10]
inactive: all other assays above

C/C=C(\C)C(=O)OC/C=C(\C)CCC=C(C)C
active: [6] 39 µM
inactive: all other assays above

NC(N)=S
not listed: [10]
inactive: all other assays above

[Cu+]
not listed: [10]
inactive: all other assays above

Cc1cc(N)n(-c2ccccc2)n1
not listed: [10]
inactive: all other assays above

CCCC[N+](C)(CCCC)CCCC
not listed: [10]
inactive: all other assays above

CC(=O)OC(C)(C)C1CC=C(C)CC1 (stereo not drawn)
active: [6] 26.1 µM
not listed: [10]
inactive: all other assays above

CCCCC1CCCCC(=O)O1 (stereo not drawn)
not listed: [10]
inactive: all other assays above

COC(=O)c1ccc(C(=O)OC)cc1
not listed: [10]
inactive: all other assays above

CN(C)c1ccc(C=O)cc1
not listed: [6]
inactive: all other assays above

Cc1ccncc1
not listed: [6]
inactive: all other assays above

COc1ccccc1O
not listed: [6] | [10]
inactive: all other assays above

CCC=C(C)C=O
active: [6] 27.4 µM
not listed: [10]
inactive: all other assays above

C=COCC1CCC(COC=C)CC1 (stereo not drawn)
not listed: [6]
inactive: all other assays above

CC1(C)[C@H](C=C(Cl)Cl)[C@H]1C(=O)OCc1cccc(Oc2ccccc2)c1
not listed: [6]
inactive: all other assays above

CC(C)(C)c1cccc(O)c1
not listed: [6] | [10]
inactive: all other assays above

C[C@]12CC[C@@H]3c4ccc(O)cc4CC[C@H]3[C@@H]1CC[C@@H]2O
not listed: [6]
inactive: all other assays above

C=CC(O)CCCCC (stereo not drawn)
active: [4] 100 µM | [8] 100 µM
not listed: [6] | [9]
inactive: all other assays above

CC(C)(O)C(=O)c1ccc(OCCO)cc1
not listed: [6]
inactive: all other assays above

CCCCOCCOC(=O)c1ccccc1C(=O)OCCOCCCC
not listed: [6]
inactive: all other assays above

c1ccc2scnc2c1
not listed: [6]
inactive: all other assays above
